This note sets out measurements from PubChem BioAssay (Tox21).

Assay [1] can be described thus: qHTS assay to identify small molecule agonists of the hypoxia (HIF-1) signaling pathway - cell viability counter screen (AID 1224844; calls by dose curve; further: nearly all actives have a fitted effect of over 50% in size; further: potency means the concentration at half of the fitted maximal effect). Put shortly:
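Cells (HRE-bla ME-180, 2,000 per well) sat 5 hrs at 37C, got compound for 17 hrs, were read for CCF4-AM FRET, and were finally lysed with CellTiter-Glo for a 30 min room-temperature luminescence read.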
On the technique in general: qHTS replaces the single test concentration by a dilution series.

Assay [2] is described as follows: qHTS assay to identify small molecule agonists of H2AX (AID 1224845; active means well fitted activation curve with a large enough effect in the signal ratio in the repeat runs, not every such curve was filed as active; the % refers to the signal ratio). The essentials: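 Phospho-H2AX Ser139 measured by HTRF (ex 320 nm; em 665 and 620 nm) after 24 hr antibody incubation. Compounds, 15 concentrations, 0.76% DMSO, were applied to CHO-K1 cells for 3hr at 37C before lysis.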
Assay [3] can be described thus: qHTS assay to identify small molecule agonists of the hypoxia (HIF-1) signaling pathway (AID 1224846; active means well fitted activation curve with a large enough effect in the signal ratio in the repeat runs, not every such curve was filed as active; the % refers to the signal ratio). Put shortly: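 A low-serum medium (0.5% dialyzed FBS) holding 2,000 HRE-bla ME-180 cells per well is preincubated for 5 hrs, dosed with compounds by pintool, and kept a further 17 hrs at 37C, 5% CO2 before CCF4-AM FRET detection of beta-lactamase.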
Assay [4] can be described thus: qHTS assay to identify small molecule agonists of the estrogen related receptor (ERR) signaling pathway from Tox21 library (AID 1224849; calls by dose curve; further: nearly all actives have a fitted effect of over 15% in size). The following applies: ERR reporter cell line, ONE-Glo luciferase, 18 h; at 92.4 µM (top of the series) unless noted. The essentials: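 Screening used an NTP-provided ERR luciferase cell line. Compounds in DMSO were added 6 h after seeding and left 18 h at 37 C before a 30 min ONE-Glo step and luminescence reading.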

Assay [5] can be described thus: qHTS RealTime-Glo MT Cell Viability Assay in HepG2 cells - 24 hour (AID 1224867). Further: nearly all actives have a fitted effect of over 50% in size. Further: potency means the concentration at half of the fitted maximal effect. Put shortly:
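HepG2 suspension premixed with RealTime-Glo reagents is plated at 600 cells per well and left 5 h at 37 C/5% CO2. Compounds in DMSO then go in, and bioluminescence reflecting viable cell number is recorded over 40 h.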

Assay [6] can be described thus: qHTS RealTime-Glo MT Cell Viability Assay in HEK293 cells - 32 hour (AID 1224868). Further: nearly all actives have a fitted effect of over 50% in size. Further: potency means the concentration at half of the fitted maximal effect. Put shortly: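 Reads taken at 0, 8, 16, 24, 32 and 40 h from the same wells. HEK293 cells (600/well) carried RealTime-Glo reagents from seeding, with compound added after a 5 h settle at 37 C.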
Assay [7] in a line: A CellTox Green Cytotoxicity Assay to monitor cytotoxicity in HEK293 cells - 0 hour (AID 1224869). Further: nearly all actives have a fitted effect of over 50% in size. Put shortly: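 Fluorescence intensity, read at 0, 8, 16, 24, 32 and 40 h of compound treatment, reflected dye binding to DNA of dead HEK293 cells; compounds (23 nL, DMSO) were added 5 h after plating cells with reagent.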
The nature of assay [8]: qHTS assay to identify small molecule agonists of H2AX - cell viability counter screen (AID 1224847; calls by dose curve; further: nearly all actives have a fitted effect of over 30% in size; further: potency means the concentration at half of the fitted maximal effect). The essentials:
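Wild-type CHO-K1 cells (10% FBS medium) were plated overnight at 37C, exposed to compounds at 15 concentrations for 3 hr at 37C (0.76% DMSO final), and viability was read as CellTiter-Glo luminescence after 30 min at room temperature.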

Assay [9] can be described thus: qHTS assay to identify small molecule antagonists of the estrogen related receptor (ERR) signaling pathway from Tox21 library (AID 1224848). Further: nearly all actives have a fitted effect of over 50% in size. Further: potency means the concentration at half of the fitted maximal effect. Put shortly: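 Reading was by luminescence 30 min after ONE-Glo addition. Before that, ERR cells at 2,000 per well had rested 6 h at 37 C/5% CO2 and then received pin-tooled compounds in DMSO for 18 h at 37 C.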

Values without a mark were called inactive. Inconclusive results are not listed. Calls of active or inactive are those of the source. Unless noted, the call rests on the fitted dose curve; in most records, active means well fitted curve in the direction sought with a large enough effect in the repeat runs; inconclusive means weak or mixed curves; inactive means no such curve, though single readings can be large; an effect the other way counts as inactive or inconclusive.
On the % scale 0 is the no-effect control and ±100 the full control effect.

Consider `O[C@@H](CNC[C@H](O)[C@H]1CCc2cc(F)ccc2O1)[C@@H]1CCc2cc(F)ccc2O1`, for which the Potency in [1] is 23.9 µM (active); in assay [5], 16.9 µM (active); in [6] it was 19 µM (active). Besides, the Potency result in assay [2] and in [7] was “inactive” each time. The call in [3] was inactive. In [4], the activity change, positive = activation was -67.5% [at 42.5 µM].
Turning to `COc1cc(NCc2ccc3nc(N)nc(N)c3c2C)cc(OC)c1OC`, the Potency entry in assay [1] and in assay [5] was “inactive” each time. The compound was called inactive in assay [3]. In addition, the Potency in assay [8] is 0.22 µM (active); in assay [9] it was 0.0473 µM (active); in assay [6], 0.0268 µM (active). In [4], the activity change, positive = activation is -56.3% [at 42.5 µM].
On to `CCN(CC)CC(=O)Nc1c(C)cccc1C(=O)OC`, for which the Potency entry in [1], in [2] and in [5] was “inactive” in each case. The compound was classed as inactive in [3].
Take `CCN(CC)c1ccc(C(=C2C=CC(=[N+](CC)CC)C=C2)c2ccc(S(=O)(=O)O)cc2S(=O)(=O)[O-])cc1`: the Potency is 8.71 µM (active) in assay [1] and 9.69 µM (active) in [9]. Also, the outcome in assay [3] was inactive. In addition, the activity change, positive = activation in [4] was -60.1%. Further, the Potency entry in assay [5], in [6] and in [7] was “inactive” throughout.
Turning to `CC(=O)OC(C)C[N+](C)(C)C` (stereo not given), the Potency result in assay [1], in [2], in assay [9] and in assay [6] was “inactive” in each case. Further, the activity change, positive = activation in assay [4] is 7.44% [at 42.5 µM].
Take `O=C(CCS)OCC(COC(=O)CCS)(COC(=O)CCS)COC(=O)CCS`: the Potency entry in [2], in assay [8], in [5] and in assay [7] was “inactive” each time.
For `O=C(C(=O)c1ccco1)c1ccco1`, the Potency result in assay [1], in assay [8], in assay [5] and in assay [7] was “inactive” each time. The compound was called inactive in assay [3].
`O=C1NC(=O)c2cccc3cccc1c23`: the Potency result in assay [1], in assay [8], in [5] and in assay [7] was “inactive” in each case. The result in [3] was inactive.
As for `CCN(Cc1cccc(S(=O)(=O)O)c1)c1ccc(C(=C2C=CC(=[N+](CC)Cc3cccc(S(=O)(=O)O)c3)C=C2)c2ccc(O)cc2S(=O)(=O)[O-])cc1`, in assay [3], the result was inactive. Moreover, the Potency was 19.4 µM (active) in [8] and 16.6 µM (active) in assay [9]. Also, the activity change, positive = activation in assay [4] was -59.2% [at 42.5 µM]. For the same compound, the Potency result in [5], in [6] and in assay [7] was “inactive” throughout.
In the case of `O=[N+]([O-])C1(Br)COCOC1`, the Potency is 38.9 µM (active) in assay [1], 113 µM (active) in [8], 54.9 µM (active) in assay [5] and 34.7 µM (active) in assay [6]. In assay [4], the activity change, positive = activation was -12.2%. Moreover, the Potency result in [7] was “inactive”.
`CC(C)(C)S`: the Potency entry in [2], in assay [8], in assay [9], in [5], in [6] and in [7] was “inactive” in each case. Also, in assay [3], the compound was called inactive. For the same compound, the activity change, positive = activation in assay [4] was 4.53%.
As for `CC(C)COC(=O)c1ccc(O)cc1`, the Potency result in assay [1], in assay [5] and in assay [7] was “inactive” throughout. Moreover, the call in [3] was inactive.
Consider `O=NN(CCCl)C(=O)NCCCl`, for which the Potency result in assay [1], in assay [2], in [8], in assay [9], in [5] and in [6] was “inactive” in each case. Besides, the Potency result in [7] is “inactive”. In assay [4], the activity change, positive = activation was 2.54% [at 42.5 µM].
As to `CCCCCCC(O)CCOC(C)=O` (stereo not given), the Potency entry in assay [1], in assay [2], in assay [9], in assay [6] and in assay [7] was “inactive” throughout. The outcome in assay [3] was inactive. Besides, in [4], the activity change, positive = activation was -0.596% [at 240 µM].
Regarding `c1ccc(CNc2ncnc3c2ncn3C2CCCCO2)cc1` (stereo not given), the Potency entry in assay [1], in assay [8], in assay [5] and in assay [7] was “inactive” each time. For the same compound, the call in assay [3] was inactive.
Turning to `CCN(Cc1cccc(S(=O)(=O)O)c1)c1ccc(C(=C2C=CC(=[N+](CC)Cc3cccc(S(=O)(=O)O)c3)C=C2)c2ccccc2S(=O)(=O)[O-])cc1`, the result in assay [3] was inactive. Moreover, the Potency in [8] was 25.4 µM (active); in assay [9] it was 15.4 µM (active). Also, in assay [4], the activity change, positive = activation was -48.9% [at 42.5 µM]. Besides, the Potency result in [6] is “inactive”.
In the case of `O=C(O)c1cccc(C[C@@H]2COc3ccc(OCc4nc5cc(F)ccc5s4)cc3[C@@H]2O)c1`, the Potency entry in [1], in assay [2], in [5], in [6] and in assay [7] was “inactive” each time. Besides, in [3], the compound was called inactive.
